The results in this text go back to PubChem BioAssay (NCI).

Each structure is given as a SMILES string. About 83,000 compounds went through this panel and 20% of them were active in at least one assay; those are over-represented in the sample as a whole.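 Growth was measured after 48 h exposure to one concentration of compound in 96-well plates. Values under 10 count as active.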 A number with no mark means an inactive call. Calls of active or inactive are those of the source.

This assay concerns HOP-62 NSCLC. The assay can be described thus: NCI-60 one-dose screen, 48 h (100 = growth as untreated, 0 = no growth, -100 = all killed). The note with it: 10 µM. The procedure: Growth inhibition of the HOP-62 human Non-Small Cell Lung tumor cell line is measured as a screen for anti-cancer activity. Cells are grown in 96 well plates and exposed to the test compound for 48 hours. Compounds are tested at a single concentration, which is 10^-5 M for most compounds. The reported endpoint is percent growth (GI% or GIPRCNT), where numbers from 0 - 100% represent growth inhibition, and numbers from -100% - 0 represent cell death. For example, a value of 40 represents 60% growth inhibition. A value of 0 means no net growth occurred over the course of the experiment. A value of -40 indicates 40% of cells at the beginning of the experiment died by the end of the experiment. A value of -100 means all cells are dead at the end of the experiment.
NCI-60 Human Tumor Cell Lines Screen was performed using the standard one-dose NCI protocol, which is described in more detail at https://dtp.cancer.gov/discovery_development/nci-60/default.htm.
Compounds with GIPRCNT values below 10 were considered active. Activity score was based on GIPRCNT using the following formula: […]
Score is 0 for GIPRCNT values of 100 or above, 50 for GIPRCNT values of 0, and 100 for GIPRCNT values of -100.
Turning to `Cc1noc(C)c1-c1ccc2nc(NC(=O)[C@H]3CCN(C#N)C3)cn2c1`, the growth was 92.8%.
Then `CCCCCCCCCCCCCC[n+]1ccccc1`, with -62% (active); and `COc1ccc(-c2n/c(=C\c3c(O)[nH]c4ccccc34)cc3c2=Nc2ccccc2-3)cc1`, with 86.2%; and `COc1cccc(-c2nnc(COc3ccc(-c4nc5ccc(C)cc5[nH]4)cc3OC)o2)c1`, with 101%.
Then `CCOC(=O)C(CCC1=NC(C)(C)CC(C)O1)C(=O)OCC` (stereo not given), with 93.8%.
Consider `COc1ccc(C2CC(c3ccc(-c4ccccc4)cc3)=NN2c2ccc(S(N)(=O)=O)cc2)cc1` (stereo not given), for which the growth is 90.8%.
Under `CCCCC(=O)N(c1ccc(Nc2c3ccccc3nc3cc([N+](=O)[O-])ccc23)cc1)S(C)(=O)=O` stands 56%.
Under `N#Cc1cnc2ccc(NCc3cnc[nH]3)cc2c1Nc1ccc(F)c(Cl)c1` stands 94.3%; under `NC(=O)C12C(=O)NC(=O)C1(C(=O)O)C21CCCC1` (stereo not given), 110%.
Then `COc1cc(OC)cc(-c2ccc(-c3ccc(C(=N)N)cn3)o2)c1`, with 6.78% (active); and `COc1cc(N=C2C(=O)N(Cc3ccccc3)c3ccccc32)cc(OC)c1OC`, with 101%.
For `CC1(CO)CCCC12OCCO2` (stereo not given), the growth is 100%.
Then `COCCOC(=O)NC(=O)Nc1ccc(/C(=N/O)c2ccc(Cl)cc2)cc1`, with 19.2%; and `CCc1ccc(Nc2cc(C)nc3nc(C)nn23)cc1`, with 26.8%.
Turning to `Cc1ccc(Cl)cc1Nc1nc(C(F)(F)F)ccc1C(=O)N/N=C/c1c(Cl)cccc1Cl`, the growth was 7.32% (active).
Then `CC(C)c1[nH]nc2c(NCc3ccc(-c4ccccn4)cc3)nc(SCCN)nc12`, with -15.3% (active); and `O=C(N/N=c1/ccoc2cccnc12)N1CCN(c2ncccn2)CC1`, with 24.5%.
Then `COc1ccc(-c2cn[nH]c2-c2cc(OC)c(OC)c(OC)c2)cc1`, with 45.2%; and `O=NN(CCCl)C(=O)Nc1ccc(NC(=O)N(CCCl)N=O)cc1`, with 105%.
Consider `COc1ccc2nc(/C=C/c3ccc(N(C)C)cc3)sc2c1`, for which the growth was 108%.
On to `COc1ccc(C2=Cc3ccc(OC(C)=O)cc3OC2)cc1`, for which the growth was 109%.
Then `COC1OC2COC(c3ccccc3)OC2C(=O)C1NC(=O)c1ccccc1` (stereo not given), with 86.9%; and `COc1cc(CSc2nc3ccc(C)cc3c(=O)n2Cc2ccccc2)cc(OC)c1OC`, with 40.5%.
Then `COc1ccc(C2C=C(c3ccc(OC)c(OC)c3)N=C3SC=CN32)c(Br)c1` (stereo not given), with 103%; and `CCN1CCN(c2nc(NNC(=O)c3cccc(OC)c3)nc(N3CCN(C(c4ccccc4)c4ccccc4)CC3)n2)CC1`, with 87.1%; and `NC1CCC(Nc2nc(NCc3ccc(-c4ccccc4O)nc3)c3ncn(C4CCCC4)c3n2)CC1` (stereo not given), with -9.04% (active).
As for `COc1ccc(-c2oncc2-c2cc(OC)c3c(c2)OCO3)cc1`, the growth is 33.2%.
As for `CCOC(=O)Cn1nnc(-c2ccc(OCc3ccccc3F)cc2)n1`, the growth was 87.1%.
Regarding `CNC(=S)Sc1ccc([N+](=O)[O-])cc1[N+](=O)[O-]`, the growth is 83%.
For the compound `CCCCCCCC/C=C/CCCCCCCCC1=NCCN1CCO`, the growth was 75.9%.
Then `COc1ccc(-c2cc(=O)n(-c3nc4ccccc4[nH]3)[nH]2)cc1OC`, with 71.6%.
`N=C(N)c1ccc(-c2ccc(-c3ccccc3)s2)cc1F`: the growth is -83% (active).
For `COc1cc(Cl)cc(-c2nn(-c3cccc(NC(=O)Nc4cccc(C(F)(F)F)c4)c3)cc2-c2ccncc2)c1`, the growth was 15.5%.
In the case of `COc1ccc(S(=O)(=O)Nc2ccc(OCc3nnc(-c4ccc(Cl)cc4)o3)c(F)c2)cc1`, the growth is 74.4%.
As for `CCc1ccc(-c2nnc(COc3ccc(-c4nc5cc(Cl)c(Cl)cc5[nH]4)cc3OC)o2)cc1`, the growth was 102%.
In the case of `CCCCCCCCCCN=C(c1ccc(N(C)C)cc1)c1ccc(N(C)C)cc1`, the growth is 29.4%.
Then `O=[N+]([O-])c1ccc2c(c1)Cc1cc(I)ccc1-2`, with 113%; and `CN(C)CCCN1c2ccccc2Sc2ccc(C(F)(F)F)cc21`, with 37.2%.
Under `O=C/C=C/c1ccc([N+](=O)[O-])cc1Cl` stands 99.9%; under `COc1cc(-c2cc(-c3cc(OC)c(OC)c(OC)c3)nc3nc(N)[nH]c(=O)c23)ccc1Oc1ccnc2cc(Cl)ccc12`, 29.8%.
